Experiments:
Assay in all cases: log2 ratio of Biotin-Ahx-Ub-VS probe labelling (fragment/DMSO); higher = less target engagement (more negative = stronger competition), active = hit call of the paper (q ≤ 0.05, log2 ratio ≤ -1)
Conditions in all cases: compound concentration: 200 uM; treatment time: 3 h
[1] = target: T1, ALG13 (UniProt Q9NP73)
T1 sequence (whole entry): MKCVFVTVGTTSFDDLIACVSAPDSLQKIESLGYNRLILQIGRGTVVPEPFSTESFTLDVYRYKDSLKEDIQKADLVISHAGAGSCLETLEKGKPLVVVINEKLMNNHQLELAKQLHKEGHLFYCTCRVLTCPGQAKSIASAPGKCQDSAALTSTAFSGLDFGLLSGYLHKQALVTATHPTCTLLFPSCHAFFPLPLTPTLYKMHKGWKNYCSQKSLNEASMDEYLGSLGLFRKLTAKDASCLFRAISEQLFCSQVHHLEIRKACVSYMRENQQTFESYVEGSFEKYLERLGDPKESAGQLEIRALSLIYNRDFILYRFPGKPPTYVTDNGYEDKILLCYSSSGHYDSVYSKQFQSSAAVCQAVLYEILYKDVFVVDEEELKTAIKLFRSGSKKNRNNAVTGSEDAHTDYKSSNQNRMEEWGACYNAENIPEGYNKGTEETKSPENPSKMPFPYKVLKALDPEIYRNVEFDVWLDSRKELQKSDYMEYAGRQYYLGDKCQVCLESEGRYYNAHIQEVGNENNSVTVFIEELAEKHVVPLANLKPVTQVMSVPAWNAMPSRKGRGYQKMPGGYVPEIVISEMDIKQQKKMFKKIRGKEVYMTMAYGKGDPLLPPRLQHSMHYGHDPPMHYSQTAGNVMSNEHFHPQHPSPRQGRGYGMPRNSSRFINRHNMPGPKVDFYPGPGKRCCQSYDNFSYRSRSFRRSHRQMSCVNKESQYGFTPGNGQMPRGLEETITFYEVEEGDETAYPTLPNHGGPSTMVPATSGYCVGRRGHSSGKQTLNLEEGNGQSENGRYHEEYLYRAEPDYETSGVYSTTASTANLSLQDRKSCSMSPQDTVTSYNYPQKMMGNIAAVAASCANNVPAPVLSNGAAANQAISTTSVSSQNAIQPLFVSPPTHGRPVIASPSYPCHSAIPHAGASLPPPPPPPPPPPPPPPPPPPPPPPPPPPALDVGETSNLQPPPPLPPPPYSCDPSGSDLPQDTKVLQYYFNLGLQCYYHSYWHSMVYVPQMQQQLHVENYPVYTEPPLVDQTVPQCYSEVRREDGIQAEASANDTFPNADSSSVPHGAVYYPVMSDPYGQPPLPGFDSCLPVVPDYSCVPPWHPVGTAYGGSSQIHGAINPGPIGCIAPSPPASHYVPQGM
Outline: (§1)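 Fragment (200 µM) or vehicle was incubated for 3 h with triplicate HEK293T lysate samples of 495 µg, which were then treated with Biotin-Ahx-Ub-VS at 0.5 µM final for 1 h. Labelled DUBs were enriched on NeutrAvidin, digested with LysC and trypsin, and analysed by diaPASEF LC-MS/MS. Values are average log2 fragment/vehicle ratios from an unpaired t-test on global-median-normalised Spectronaut label-free quantities, using proteins with ≥2 unique peptides.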

[2] = target: ATXN3 (UniProt P54252)
Outline: as §1

[3] = target: T2, BAP1 (UniProt Q92560)
T2 sequence (whole entry): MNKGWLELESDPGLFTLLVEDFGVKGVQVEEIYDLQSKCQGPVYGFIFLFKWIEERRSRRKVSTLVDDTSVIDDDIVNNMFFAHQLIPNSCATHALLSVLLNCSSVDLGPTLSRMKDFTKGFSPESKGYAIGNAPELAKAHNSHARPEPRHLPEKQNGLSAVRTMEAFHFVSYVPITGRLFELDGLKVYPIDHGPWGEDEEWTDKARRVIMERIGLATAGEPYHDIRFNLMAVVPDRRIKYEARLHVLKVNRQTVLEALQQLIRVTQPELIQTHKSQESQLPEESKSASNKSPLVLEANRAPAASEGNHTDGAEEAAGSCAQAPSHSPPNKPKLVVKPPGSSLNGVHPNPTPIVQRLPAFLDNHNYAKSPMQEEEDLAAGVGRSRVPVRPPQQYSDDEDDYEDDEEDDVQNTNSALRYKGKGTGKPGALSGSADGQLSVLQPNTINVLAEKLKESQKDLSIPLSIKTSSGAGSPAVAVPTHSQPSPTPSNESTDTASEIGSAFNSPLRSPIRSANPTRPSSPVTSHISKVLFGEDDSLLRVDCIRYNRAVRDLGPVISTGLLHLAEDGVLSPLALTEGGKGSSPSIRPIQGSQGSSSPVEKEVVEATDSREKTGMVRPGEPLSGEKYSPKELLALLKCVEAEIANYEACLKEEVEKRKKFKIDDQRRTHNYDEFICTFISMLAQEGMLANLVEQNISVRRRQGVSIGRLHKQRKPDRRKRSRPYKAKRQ
Outline: as §1

[4] = target: EIF3F (UniProt O00303)
Outline: as §1

[5] = target: EIF3H (UniProt O15372)
Outline: as §1

[6] = target: T3, FAM105A (UniProt Q9NUU6)
T3 sequence (whole entry): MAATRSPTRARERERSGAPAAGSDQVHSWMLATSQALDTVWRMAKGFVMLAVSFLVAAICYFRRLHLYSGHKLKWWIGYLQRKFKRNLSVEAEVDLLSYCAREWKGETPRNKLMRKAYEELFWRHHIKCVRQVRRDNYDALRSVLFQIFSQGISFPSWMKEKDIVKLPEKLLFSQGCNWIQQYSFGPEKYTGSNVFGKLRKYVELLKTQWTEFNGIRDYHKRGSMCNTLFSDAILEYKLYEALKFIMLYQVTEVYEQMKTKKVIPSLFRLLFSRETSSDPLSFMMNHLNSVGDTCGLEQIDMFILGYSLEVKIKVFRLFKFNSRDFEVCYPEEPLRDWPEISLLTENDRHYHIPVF
Outline: as §1

[7] = target: OTUB1 (UniProt Q96FW1)
Outline: as §1

[8] = target: T4, OTUD4 (UniProt Q01804)
T4 sequence (whole entry): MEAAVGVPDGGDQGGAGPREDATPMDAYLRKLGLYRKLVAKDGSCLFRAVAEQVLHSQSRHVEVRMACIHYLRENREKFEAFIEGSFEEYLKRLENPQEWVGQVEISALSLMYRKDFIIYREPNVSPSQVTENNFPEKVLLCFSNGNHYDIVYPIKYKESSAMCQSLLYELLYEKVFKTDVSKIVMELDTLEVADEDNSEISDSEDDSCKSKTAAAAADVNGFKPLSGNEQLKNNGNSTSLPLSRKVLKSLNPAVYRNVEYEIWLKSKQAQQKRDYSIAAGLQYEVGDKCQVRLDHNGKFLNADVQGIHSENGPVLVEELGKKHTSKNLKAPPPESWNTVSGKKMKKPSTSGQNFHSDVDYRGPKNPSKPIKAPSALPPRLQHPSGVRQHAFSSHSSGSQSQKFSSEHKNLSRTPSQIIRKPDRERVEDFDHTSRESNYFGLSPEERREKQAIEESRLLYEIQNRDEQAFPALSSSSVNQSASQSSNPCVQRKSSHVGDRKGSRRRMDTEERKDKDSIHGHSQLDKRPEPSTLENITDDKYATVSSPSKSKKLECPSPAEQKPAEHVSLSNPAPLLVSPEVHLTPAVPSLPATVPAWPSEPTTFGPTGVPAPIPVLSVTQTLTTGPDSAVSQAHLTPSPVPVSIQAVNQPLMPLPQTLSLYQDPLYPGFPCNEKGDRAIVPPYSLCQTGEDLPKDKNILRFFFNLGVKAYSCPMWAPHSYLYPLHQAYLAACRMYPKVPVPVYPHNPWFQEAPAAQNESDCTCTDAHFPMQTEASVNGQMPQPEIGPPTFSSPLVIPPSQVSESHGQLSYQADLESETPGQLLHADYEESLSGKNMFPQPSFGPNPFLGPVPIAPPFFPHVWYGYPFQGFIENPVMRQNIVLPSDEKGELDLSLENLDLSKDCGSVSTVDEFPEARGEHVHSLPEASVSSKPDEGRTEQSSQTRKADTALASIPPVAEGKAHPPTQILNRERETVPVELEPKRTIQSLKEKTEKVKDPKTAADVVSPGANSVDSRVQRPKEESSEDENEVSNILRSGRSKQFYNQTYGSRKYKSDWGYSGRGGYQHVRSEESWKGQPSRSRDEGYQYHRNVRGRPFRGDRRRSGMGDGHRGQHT
Outline: as §1

[9] = target: T5, OTUD5 (UniProt Q96G74)
T5 sequence (whole entry): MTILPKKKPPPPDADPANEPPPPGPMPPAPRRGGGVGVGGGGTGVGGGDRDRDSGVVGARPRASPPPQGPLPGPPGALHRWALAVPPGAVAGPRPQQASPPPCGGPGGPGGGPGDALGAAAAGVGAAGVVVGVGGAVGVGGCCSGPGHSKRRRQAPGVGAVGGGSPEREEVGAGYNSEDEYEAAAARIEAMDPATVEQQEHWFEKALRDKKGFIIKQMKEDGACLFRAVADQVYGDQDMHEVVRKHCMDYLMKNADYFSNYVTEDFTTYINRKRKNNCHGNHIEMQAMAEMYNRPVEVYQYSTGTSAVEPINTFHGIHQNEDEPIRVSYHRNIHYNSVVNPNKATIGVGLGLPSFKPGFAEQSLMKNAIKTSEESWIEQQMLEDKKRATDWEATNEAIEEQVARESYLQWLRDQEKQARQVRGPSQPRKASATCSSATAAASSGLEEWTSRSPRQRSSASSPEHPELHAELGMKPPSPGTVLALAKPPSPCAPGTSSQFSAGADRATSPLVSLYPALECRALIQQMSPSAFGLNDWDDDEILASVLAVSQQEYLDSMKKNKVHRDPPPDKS
Outline: as §1

Measured: log2 ratio of Biotin-Ahx-Ub-VS probe labelling

OTUB1, sequence (Q96FW1 whole entry): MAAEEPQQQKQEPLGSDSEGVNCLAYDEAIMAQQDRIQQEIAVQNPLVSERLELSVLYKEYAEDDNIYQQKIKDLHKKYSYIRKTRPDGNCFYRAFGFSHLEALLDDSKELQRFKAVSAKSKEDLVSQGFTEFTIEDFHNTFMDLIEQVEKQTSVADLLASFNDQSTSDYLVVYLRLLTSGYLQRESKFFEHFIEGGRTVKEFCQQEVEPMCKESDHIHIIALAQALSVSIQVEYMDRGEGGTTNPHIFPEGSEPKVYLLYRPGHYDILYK
ATXN3, sequence (P54252 whole entry): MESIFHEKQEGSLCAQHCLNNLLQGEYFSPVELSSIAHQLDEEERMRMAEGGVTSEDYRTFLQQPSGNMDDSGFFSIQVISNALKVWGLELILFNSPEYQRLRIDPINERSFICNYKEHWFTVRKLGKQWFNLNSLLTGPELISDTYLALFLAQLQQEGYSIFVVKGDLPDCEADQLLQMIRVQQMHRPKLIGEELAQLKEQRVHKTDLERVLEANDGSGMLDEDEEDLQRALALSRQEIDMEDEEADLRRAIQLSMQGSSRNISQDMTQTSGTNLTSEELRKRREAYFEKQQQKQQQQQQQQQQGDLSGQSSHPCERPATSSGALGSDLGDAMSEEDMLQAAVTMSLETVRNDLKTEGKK
EIF3H, sequence (O15372 whole entry): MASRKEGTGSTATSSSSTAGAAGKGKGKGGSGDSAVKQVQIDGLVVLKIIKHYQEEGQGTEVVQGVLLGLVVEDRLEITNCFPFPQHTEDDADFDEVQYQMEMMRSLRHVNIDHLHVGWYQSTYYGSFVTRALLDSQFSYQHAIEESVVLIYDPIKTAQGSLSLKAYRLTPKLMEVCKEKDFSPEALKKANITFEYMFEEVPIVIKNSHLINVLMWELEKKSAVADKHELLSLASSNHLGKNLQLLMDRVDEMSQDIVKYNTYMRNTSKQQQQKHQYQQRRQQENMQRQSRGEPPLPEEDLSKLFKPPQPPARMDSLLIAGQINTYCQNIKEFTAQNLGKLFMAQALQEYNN
EIF3F, sequence (O00303 whole entry): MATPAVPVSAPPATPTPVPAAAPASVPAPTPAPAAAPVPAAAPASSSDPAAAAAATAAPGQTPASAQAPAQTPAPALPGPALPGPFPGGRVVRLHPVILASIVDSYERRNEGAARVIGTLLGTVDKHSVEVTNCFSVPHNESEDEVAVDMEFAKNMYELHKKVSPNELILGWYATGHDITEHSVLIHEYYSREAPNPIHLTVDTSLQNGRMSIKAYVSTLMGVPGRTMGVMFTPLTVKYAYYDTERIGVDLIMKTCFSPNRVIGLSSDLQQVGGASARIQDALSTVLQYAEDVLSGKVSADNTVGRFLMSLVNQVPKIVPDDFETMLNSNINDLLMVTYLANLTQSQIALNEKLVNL

C#Cc1cccc(NC(=O)CCl)c1
inactive: [1] -0.0771 | [2] -0.239 | [4] -0.206 | [5] 0.0977 | [6] 0.233 | [7] -0.135 | [8] -0.211 | [9] -0.288
active: [3] -3.08
